Molecules are shown by their SMILES. Structures can show the parent of a compound that is named as a salt.

For this test, the system named is Danio rerio larvae (5 dpf). The test is described as follows: optomotor response to blue moving lines, difference vs DMSO (percentage points (treated minus DMSO)); higher = more of the behaviour than the DMSO vehicle control. Particulars: 10 µM; exposure time: 3 h pre-incubation + 3 h imaging. As for the experimental part: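 5-dpf wild-type zebrafish larvae were imaged in 96-well plates. They were treated with 190 Tocris FDA-approved drugs at 10 µM (1 µl/ml DMSO) for 3 h before and 3 h during imaging at 28.5 °C, 48 larvae per drug. Automated image analysis gave % time moving and optomotor responses. Values are drug group mean minus DMSO vehicle mean (n=844), in percentage points, for 10 behaviours.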
Turning to `C[C@H]1O[C@H](O[C@H]2[C@H](O)[C@@H](O)[C@@H](O[C@H]3[C@H](O)[C@@H](O)C(O)O[C@@H]3CO)O[C@@H]2CO)[C@H](O)[C@@H](O)[C@@H]1N[C@H]1C=C(CO)[C@@H](O)[C@H](O)[C@H]1O` (stereo not given in full) [Acarbose], the “optomotor response to blue moving lines” value was 15.5. For `COc1cc2nc(N3CCN(C(=O)C4COc5ccccc5O4)CC3)nc(N)c2cc1OC` (stereo not given) [Doxazosin mesylate] the value was -6.52. `CCCC1O[C@@H]2C[C@H]3[C@@H]4CCC5=CC(=O)C=C[C@]5(C)[C@H]4[C@@H](O)C[C@]3(C)[C@]2(C(=O)CO)O1` (stereo not given in full) [Budesonide]: the “optomotor response to blue moving lines” value is 2.29.

With `CC(C)(C#N)c1cc(Cn2cncn2)cc(C(C)(C)C#N)c1` [Anastrozole], the “optomotor response to blue moving lines” value is -5.16. Turning to `COc1c(C)c2c(c(O)c1C/C=C(\C)CCC(=O)OCCN1CCOCC1)C(=O)OC2` [Mycophenolate mofetil], the “optomotor response to blue moving lines” value was determined as 16.8. Take `CN(C)CCc1c[nH]c2ccc(Cn3cncn3)cc12` [Rizatriptan benzoate]: the “optomotor response to blue moving lines” value came to 3.13. Turning to `Cc1cn([C@H]2C=C[C@@H](CO)O2)c(=O)[nH]c1=O` [Stavudine], the “optomotor response to blue moving lines” value amounted to 10. Regarding `Cn1cnc([N+](=O)[O-])c1Sc1ncnc2[nH]cnc12` [Azathioprine], the “optomotor response to blue moving lines” value was determined as 9.74. The figure for `COc1ccccc1OCC(O)CN1CCN(CC(=O)Nc2c(C)cccc2C)CC1` (stereo not given) [Ranolazine dihydrochloride] is 13.8. As to `O=C1CCc2cc(OCCCCc3nnnn3C3CCCCC3)ccc2N1` [Cilostazol], the “optomotor response to blue moving lines” value amounted to 6.53.

With `CCCCC(=O)N(Cc1ccc(-c2ccccc2-c2nnn[nH]2)cc1)[C@H](C(=O)O)C(C)C` [Valsartan], the “optomotor response to blue moving lines” value stood at 6.89. The figure for `O=C(O)c1cc(/N=N/c2ccc(S(=O)(=O)Nc3ccccn3)cc2)ccc1O` [Sulfasalazine] is -4.22. Regarding `COc1cc2nc(N3CCN(C(=O)c4ccco4)CC3)nc(N)c2cc1OC` [Prazosin hydrochloride], the “optomotor response to blue moving lines” value stood at 0.0687. Take `CCCN(CCC)S(=O)(=O)c1ccc(C(=O)O)cc1` [Probenecid]: the “optomotor response to blue moving lines” value is 2.07. For `CC(C)N(CCCCOCC(=O)NS(C)(=O)=O)c1cnc(-c2ccccc2)c(-c2ccccc2)n1` [Selexipag] the value was -1.72; for `Cc1nc(-c2ccc(OCC(C)C)c(C#N)c2)sc1C(=O)O` [Febuxostat], -7.14. As to `Cc1cccc(CN2CCN(C(c3ccccc3)c3ccc(Cl)cc3)CC2)c1` (stereo not given) [Meclizine dihydrochloride], the “optomotor response to blue moving lines” value is -6.39. With `COc1cc([C@@H]2c3cc4c(cc3[C@@H](O[C@@H]3O[C@@H]5CO[C@@H](C)O[C@H]5[C@H](O)[C@H]3O)[C@H]3COC(=O)[C@H]23)OCO4)cc(OC)c1O` [Etoposide], the “optomotor response to blue moving lines” value was 6.33.

Take `C=C1[C@H](CO)[C@@H](O)C[C@@H]1n1cnc2c(=O)[nH]c(N)nc21` [Entecavir]: the “optomotor response to blue moving lines” value worked out at 11.4. As for `O=c1n(CCCN2CCN(c3cccc(Cl)c3)CC2)nc2ccccn12` [Trazodone hydrochloride], the “optomotor response to blue moving lines” value worked out at 6.49. For `CCCCc1nc(Cl)c(CO)n1Cc1ccc(-c2ccccc2-c2nnn[nH]2)cc1` [Losartan potassium] the value was -6.92; for `CC(C)Nc1cccnc1N1CCN(C(=O)c2cc3cc(NS(C)(=O)=O)ccc3[nH]2)CC1` [Delavirdine mesylate], -0.42.

Consider `CC[C@H]1OC(=O)[C@H](C)[C@@H](O[C@H]2C[C@@](C)(OC)[C@@H](O)[C@H](C)O2)[C@H](C)[C@@H](O[C@@H]2O[C@H](C)C[C@H](N(C)C)[C@H]2O)[C@](C)(O)C[C@@H](C)CN(C)[C@H](C)[C@@H](O)[C@]1(C)O` [Azithromycin], for which the “optomotor response to blue moving lines” value is -9.61. For `COCCCOc1cc(C[C@@H](C[C@H](N)[C@@H](O)C[C@H](C(=O)NCC(C)(C)C(N)=O)C(C)C)C(C)C)ccc1OC` [Aliskiren hemifumarate] the value was -5.15; for `CC(C)(C)NC(=O)[C@@H]1C[C@@H]2CCCC[C@@H]2CN1C[C@@H](O)[C@H](Cc1ccccc1)NC(=O)[C@H](CC(N)=O)NC(=O)c1ccc2ccccc2n1` [Saquinavir mesylate], -2.78; for `O=C(NCC1CCCCN1)c1cc(OCC(F)(F)F)ccc1OCC(F)(F)F` (stereo not given) [Flecainide acetate], 9.21. The figure for `CN1CCC[C@@H]1CCO[C@](C)(c1ccccc1)c1ccc(Cl)cc1` [Clemastine fumarate] is 22.4; for `COc1cc2nccc(Oc3ccc(NC(=O)C4(C(=O)Nc5ccc(F)cc5)CC4)cc3)c2cc1OC` it is -8.79; for `CN1CCC[C@@H]1Cc1c[nH]c2ccc(CCS(=O)(=O)c3ccccc3)cc12` [Eletriptan hydrobromide] it is 5.86. For the compound `CNCc1ccc(-c2[nH]c3cc(F)cc4c3c2CCNC4=O)cc1` [Rucaparib camsylate], the “optomotor response to blue moving lines” value was found to be 10.7. For `CN(C)C(=N)NC(=N)N` [Metformin hydrochloride], the “optomotor response to blue moving lines” value was found to be 22.6. Regarding `CN1CCN(CCCN2c3ccccc3Sc3ccc(Cl)cc32)CC1` [Prochlorperazine dimaleate], the “optomotor response to blue moving lines” value was 12.2. On to `CC(=O)S[C@@H]1CC2=CC(=O)CC[C@]2(C)[C@H]2CC[C@@]3(C)[C@@H](CC[C@@]34CCC(=O)O4)[C@H]12` [Spironolactone], for which the “optomotor response to blue moving lines” value was 1.86. Turning to `CC(C)(C(=O)c1cccnc1)c1cccnc1` [Metyrapone], the “optomotor response to blue moving lines” value is -8.19. Consider `Cc1cc(C2CCCCC2)n(O)c(=O)c1` [Ciclopirox], for which the “optomotor response to blue moving lines” value was -8.77. Take `CNC(=O)c1cc(Oc2ccc(NC(=O)Nc3ccc(Cl)c(C(F)(F)F)c3)cc2)ccn1` [Sorafenib]: the “optomotor response to blue moving lines” value is -18.5. As for `CC(C)c1nc(CN(C)C(=O)N[C@H](C(=O)N[C@@H](Cc2ccccc2)C[C@H](O)[C@H](Cc2ccccc2)NC(=O)OCc2cncs2)C(C)C)cs1` [Ritonavir], the “optomotor response to blue moving lines” value is -11.8. With `O=C(O[C@@H]1C[C@@H]2C[C@H]3C[C@H](C1)N2CC3=O)c1c[nH]c2ccccc12` [Dolasetron mesylate], the “optomotor response to blue moving lines” value is 0.622. With `CC(=O)O[C@]1(C(C)=O)CC[C@H]2[C@@H]3C=C(C)C4=CC(=O)CC[C@]4(C)[C@H]3CC[C@@]21C` [Megestrol Acetate], the “optomotor response to blue moving lines” value was -7.55. Consider `CCN(CC)CCNC(=O)c1c(C)[nH]c(/C=C2\C(=O)Nc3ccc(F)cc32)c1C` [Sunitinib malate], for which the “optomotor response to blue moving lines” value was -5.69.
